Reference: PubChem BioAssay (Tox21)
Inconclusive results are not listed. Entries that show only a call come without a potency. Values without a mark were called inactive. Activity calls are given as the source filed them. Unless noted, calls come from the whole dose curve; as a rule, active = well fitted curve in the direction sought with a large enough effect in the repeat runs; inconclusive = weak or mixed curves; inactive = no such curve, though single readings can be large; an effect the other way counts as inactive or inconclusive.

Experiments:
[1] = qHTS assay to identify small molecule agonists of the vitamin D receptor (VDR) signaling pathway - cell viability counter screen (AID 743224); note: nearly all actives have a fitted effect of over 50% in size; note: potency is the fitted concentration of half-maximal effect; for activity change, negative = cytotoxicity: series mostly up to about 63 µM
How it was run: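 Luminescence from CellTiter-Glo, read after 30 min at room temperature, reports viability of VDR-bla cells treated with compounds for 16 h at 37C in the wells used for the beta-lactamase FRET read.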

[2] = qHTS assay to identify small molecule antagonists of the vitamin D receptor (VDR) signaling pathway - cell viability counter screen (AID 743225); note: nearly all actives have a fitted effect of over 50% in size; note: potency is the fitted concentration of half-maximal effect
How it was run: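 Cytotoxicity toward the VDR-bla HEK 293T line was scored by ATP-based CellTiter-Glo luminescence, read in the wells already used for the beta-lactamase readout after 16 h compound treatment under 3 nM 1-alpha,25-dihydroxyvitamin D3 stimulation.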

[3] = qHTS assay to identify small molecule agonists of the NFkB signaling pathway (AID 1159509; active = well fitted curve in the direction sought with a large enough effect in the signal ratio in the repeat runs, not every such curve was filed as active; the % refers to the signal ratio; note: series mostly up to about 61 µM)
How it was run: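 ME-180 NFkB-bla, 2,000 cells/well, overnight plating; cpd pinned in DMSO, 5 h 37 C; B/G FRET substrate 1.5 h RT; ex 405, em 460/530 nm.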

[4] = qHTS assay to identify small molecule agonists of the NFkB signaling pathway - cell viability counter screen (AID 1159515; calls by dose curve; note: series mostly up to about 61 µM; nearly all actives have a fitted effect of over 55% in size)
How it was run: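 Luminescence from CellTiter-Glo (30 min, room temperature) gives viability, measured in the same wells as the beta-lactamase reporter read. Cells were NFkB-bla ME-180, 2,000 per well, treated 5 hr with compounds.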

[5] = qHTS assay to identify small molecule antagonists of the retinoid-related orphan receptor gamma (ROR-gamma) signaling pathway - cell viability counter screen (AID 1159520); note: nearly all actives have a fitted effect of over 50% in size; note: potency is the fitted concentration of half-maximal effect
How it was run: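 Tet-on ROR gamma CHO cells (1,000/well) were plated 4 hr, given compounds in DMSO for 2 hr at 37 C, then induced with 1 uM final doxycycline for 16 hr. Viability was read as ATP by CellTiter-Glo luminescence after 30 min.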

[6] = qHTS assay to identify small molecule agonists of the AP-1 signaling pathway - cell viability counter screen (AID 1159525; calls by dose curve; note: nearly all actives have a fitted effect of over 55% in size)
How it was run: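 ME-180 AP-1-bla, 2500 cells/well, Opti-MEM + 0.5% dialyzed FBS; overnight 37 °C; cpd 15-pt titration, 5 h 37 °C; CellTiter-Glo 30 min RT; luminescence read; normalised to TOAB and DMSO controls.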

[7] = qHTS assay to identify small molecule agonists of the AP-1 signaling pathway (AID 1159526; calls by dose curve)
[8] = qHTS assay to identify small molecule agonists of the endoplasmic reticulum stress response signaling pathway (AID 1159516; active = well fitted activation curve with a large enough effect in the signal ratio in the repeat runs, not every such curve was filed as active; the % refers to the signal ratio)
How it was run: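 Read-out is beta-lactamase cleavage of a FRET substrate (405 nm excitation; 460 and 530 nm emissions) in ESRE-bla HeLa cells after a 5 hr compound exposure at 37 C. Substrate incubation ran 2 hr at room temperature.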

[9] = qHTS assay to identify small molecule agonists of the endoplasmic reticulum stress response signaling pathway - cell viability counter screen (AID 1159517; calls by dose curve;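 note: HeLa cells carrying an ER stress response element beta-lactamase reporter; series mostly up to about 61 µM; nearly all actives have a fitted effect of over 50% in size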)
How it was run: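 CellTiter-Glo was added to wells already read for beta-lactamase FRET, and luminescence was recorded 30 min later. Cells: ESRE-bla HeLa, 1,500 per well, compound exposure 5 hr at 37 C.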

[10] = biological target: Nuclear receptor ROR-gamma (Homo sapiens) (UniProt P51449); test: qHTS assay to identify small molecule antagonists of the retinoid-related orphan receptor gamma (ROR-gamma) signaling pathway (AID 1159521; note: nearly all actives have a fitted effect of over 50% in size; note: potency is the fitted concentration of half-maximal effect)
How it was run: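 Readout: ONE-Glo luciferase luminescence, 30 min at room temperature. System: Tet-on RORγ CHO, RORE-LUC. Sequence: compound 2 h, doxycycline 1 uM final, 16 h at 37 C.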

## COP(=S)(OC)Oc1ccc([N+](=O)[O-])cc1Cl
[1]
  Potency: inactive
[2]
  Potency: inactive
[3]
  outcome: inactive
[4]
  Potency: inactive
[5]
  Potency: inactive
[6]
  Potency: inactive
[7]
  outcome: inactive

## NCC(CC(=O)O)c1ccc(Cl)cc1 (stereo not drawn)
[1]
  activity change, negative = cytotoxicity: 15.2% [at 0.55 µM]
[2]
  viability change, negative = cytotoxic: 6.5% [at 0.628 µM]
[3]
  activation: 0.398% [at 0.628 µM]
[4]
  activity, negative = cytotoxic: 1.83% [at 0.628 µM]
[5]
  activity, negative = cytotoxicity: -1.2% [at 0.349 µM]
[6]
  viability change, negative = cytotoxic: -1.57% [at 0.29 µM]
[7]
  activation: -1.64% [at 0.29 µM]

## NNC(=O)c1cccnc1
[1]
  Potency: inactive
[3]
  outcome: inactive
[8]
  outcome: inactive
[9]
  Potency: inactive
[5]
  Potency: inactive
[10]
  Potency: inactive
[6]
  Potency: inactive
[7]
  outcome: inactive

## S=C=NCc1ccccc1
[2]
  Potency: inactive
[3]
  outcome: inactive
[4]
  Potency: inactive
[10]
  Potency: inactive
[6]
  Potency: inactive

## BrCC(Br)C1CCC(Br)C(Br)C1 (stereo not drawn)
[2]
  Potency: inactive
[3]
  outcome: inactive
[4]
  Potency: inactive
[5]
  Potency: inactive
[6]
  Potency: inactive

## CC(Cl)Cl
[1]
  Potency: inactive
[2]
  Potency: inactive
[3]
  outcome: inactive
[8]
  outcome: inactive
[9]
  Potency: inactive
[5]
  Potency: inactive
[10]
  Potency: inactive
[6]
  Potency: inactive
[7]
  outcome: inactive

## O=C=Nc1ccc(Cl)cc1
[3]
  outcome: inactive
[8]
  outcome: inactive
[9]
  Potency: inactive
[5]
  Potency: inactive
[10]
  Potency: inactive
[6]
  Potency: inactive
[7]
  outcome: inactive

## N#C/C(N)=C(/N)C#N
[1]
  Potency: inactive
[2]
  Potency: inactive
[3]
  outcome: inactive
[8]
  outcome: inactive
[9]
  Potency: inactive
[5]
  Potency: inactive
[10]
  Potency: inactive
[6]
  Potency: inactive
[7]
  outcome: inactive

## O=Cc1ccc(Cl)cc1Cl
[1]
  Potency: inactive
[3]
  outcome: inactive
[8]
  outcome: inactive
[9]
  Potency: inactive
[5]
  Potency: inactive
[10]
  Potency: inactive
[6]
  Potency: inactive
[7]
  outcome: inactive

## CCCCOC(=O)c1ccccc1C(=O)OCc1ccccc1
[1]
  Potency: inactive
[2]
  Potency: inactive
[3]
  outcome: inactive
[8]
  outcome: inactive
[9]
  Potency: inactive
[5]
  Potency: inactive
[10]
  Potency: inactive
[6]
  Potency: inactive
[7]
  outcome: inactive

## COCCOCCO
[2]
  Potency: inactive
[3]
  outcome: inactive
[4]
  Potency: inactive
[5]
  Potency: inactive

## CCC(Br)(CC)C(=O)NC(N)=O
[1]
  Potency: inactive
[3]
  outcome: inactive
[8]
  outcome: inactive
[9]
  Potency: inactive
[5]
  Potency: inactive
[10]
  Potency: inactive
[6]
  Potency: inactive
[7]
  outcome: inactive

## Cn1cc[n+](C)c1 (tested in a mixture with another compound)
[1]
  Potency: inactive
[2]
  Potency: inactive
[3]
  outcome: inactive
[8]
  outcome: inactive
[9]
  Potency: inactive
[5]
  Potency: inactive
[10]
  Potency: inactive
[6]
  Potency: inactive
[7]
  outcome: inactive

## O=C(O)C1(c2ccc3c(c2)OC[C@H](Cc2ccc(-c4ccccc4)cc2)[C@H]3O)CCCC1
[1]
  Potency: 49 µM (active)
[2]
  Potency: 49 µM (active)
[3]
  outcome: inactive
[4]
  Potency: inactive
[6]
  Potency: inactive
[7]
  outcome: inactive

## C#CCOC(C(=O)OCCN(C)C)(c1ccccc1)c1ccccc1
[1]
  Potency: inactive
[2]
  Potency: inactive
[3]
  outcome: inactive
[8]
  outcome: inactive
[9]
  Potency: inactive
[5]
  Potency: inactive
[10]
  Potency: inactive
[6]
  Potency: inactive
[7]
  outcome: inactive

## CC(Cl)C(C)Cl (stereo not drawn)
[1]
  Potency: inactive
[2]
  Potency: inactive
[3]
  outcome: inactive
[4]
  Potency: inactive
[5]
  Potency: inactive
[6]
  Potency: inactive
[7]
  outcome: inactive

## O=C(CBr)c1ccccc1
[1]
  Potency: inactive
[2]
  Potency: inactive
[3]
  outcome: inactive
[8]
  outcome: inactive
[9]
  Potency: inactive
[5]
  Potency: inactive
[10]
  Potency: inactive
[6]
  Potency: inactive

## CCC(C)(NC(=O)c1cc(Cl)c(C)c(Cl)c1)C(=O)CCl (stereo not drawn)
[1]
  Potency: 55.3 µM (active)
[3]
  outcome: inactive
[4]
  Potency: inactive
[5]
  Potency: 21.8 µM (active)
[10]
  Potency: 6.15 µM (active)

## O=C1c2ccccc2C(=O)C1C(=O)C(c1ccccc1)c1ccccc1
[2]
  Potency: inactive
[3]
  outcome: inactive
[4]
  Potency: inactive
[5]
  Potency: inactive
[6]
  Potency: inactive
[7]
  outcome: inactive

## CC(=O)NC1CCSC1=O (stereo not drawn)
[1]
  Potency: inactive
[2]
  Potency: inactive
[3]
  outcome: inactive
[8]
  outcome: inactive
[9]
  Potency: inactive
[5]
  Potency: inactive
[10]
  Potency: inactive
[6]
  Potency: inactive
[7]
  outcome: inactive

## CCOC(=O)CBr
[1]
  Potency: inactive
[3]
  outcome: inactive
[8]
  outcome: inactive
[9]
  Potency: inactive
[5]
  Potency: inactive
[10]
  Potency: inactive
[6]
  Potency: inactive
[7]
  outcome: inactive
